High-throughput results from PubChem BioAssay.
Sampled rows, rich in hits. Any-hit rate of the full collection: about 11%.
HPGD inh – inhibitors of human 15-hydroxyprostaglandin dehydrogenase (HPGD); P15428; purified HPGD, NADH fluorescence kinetic, PGE2 substrate; Potency, µM, for the others: top-dose activity change, negative = inhibition, actives largely listed as inhibitors; 150,000 tested, 4.3% active; AID 894; active means well fitted inhibition curve with a large enough effect, not every such curve was filed as active; inconclusive means small, poorly fitted or top-dose-only effect, or another doubt; inactive means no such curve, though single readings can be large or run the other way; further: potency means the concentration at half of the fitted maximal effect; on the % scale 0 is the no-effect control and ±100 the full control effect
Target sequence (P15428 whole entry, looked up): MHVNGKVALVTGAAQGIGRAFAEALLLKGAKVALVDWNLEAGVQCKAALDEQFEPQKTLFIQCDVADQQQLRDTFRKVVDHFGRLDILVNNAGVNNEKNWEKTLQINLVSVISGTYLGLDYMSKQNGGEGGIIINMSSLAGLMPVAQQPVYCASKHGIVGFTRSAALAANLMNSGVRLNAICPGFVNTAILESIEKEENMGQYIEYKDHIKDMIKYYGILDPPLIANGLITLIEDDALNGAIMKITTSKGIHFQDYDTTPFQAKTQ
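NADH formation kinetics: reaction with 30 uM PGE2 and 1 mM NAD+ (final), 20 nM enzyme, Tris-HCl pH 8 with Tween 20, after 15 min compound preincubation at room temperature. Fluorescence change, last versus first of five reads.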
PNC assembly inh – blocks assembly of the perinucleolar compartment; 140,000 tested, 3.1% active; activity change (PNC), negative = inhibition, % at 10 µM; AID 2417; PC3M PTB-GFP, PNC prevalence imaging, 16 h; hits give low values;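 active means readout at or below -70, meaning at least 70% loss of cells showing the perinucleolar compartment, a nuclear body marking cancer cells; inconclusive means readout between -30 and a set limit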;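 further: plate controls were DMSO wells for no effect and camptothecin positive control wells for full effect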
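PC3M cells stably expressing PTB-GFP, 750–1000 cells/well, treated 16 h at 37 °C with compound (23 nl of library stock), in duplicate. After paraformaldehyde fixation and Hoechst stain, imaged at 20x; PNC prevalence scored by image analysis.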
HTT cytoprotect – cytoprotection in Huntington HTT-Q103 PC12 cell model. Potency, µM (top dose mostly 56.4 µM), without a hit: cytoprotection (ATP increase), usual class: activators. 230,000 tested, 0.14% active. PC12 HTT-Q103 induced, cytoprotection, ATP luminescence, 40 h; further: potency means the concentration at half of the fitted maximal effect; % of control where 0% means no effect; nearly all actives have a fitted effect of over 45% in size
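PC12 cells stably carrying ecdysone-inducible Htt exon 1 (Q103)–GFP were induced with 100 nM tebufenozide (final) alongside library compounds in a dose series. Cytoprotection was scored as retained ATP by ATPlite luminescence.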
ALDH1A1 block – inhibitors of human aldehyde dehydrogenase 1A1; 220,000 tested, 7.3% active; Potency, µM (doses to about 75.3 µM), for the others: at the top dose activity, negative = inhibition, most hits filed as inhibitors; AID 1030; Purified ALDH1A1, NADH fluorescence, propionaldehyde substrate; active means well fitted inhibition curve with a large enough effect, not every such curve was filed as active; inconclusive means small, poorly fitted or top-dose-only effect, or another doubt; inactive means no such curve, though single readings can be large or run the other way;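 further: potency means the concentration at half of the fitted maximal effect; plate controls were no enzyme wells and a reference inhibitor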
HTT aggregate – mutant huntingtin aggregation inhibition; PC12 HttQ103-GFP aggregates, Acumen cytometry, 40 h; Potency, µM (titrated, usually from 46.1 µM), for inactives: at the top dose activity change, negative = inhibition, actives largely listed as inhibitors; 220,000 tested, 1.1% active; AID 1688; further: potency means the concentration at half of the fitted maximal effect; on the % scale 0 is the no-effect control and ±100 the full control effect; nearly all actives have a fitted effect of over 60% in size
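Quantitative HTS on tebufenozide-induced (100 nM) PC12 cells stably expressing polyQ103 Huntingtin exon 1–GFP. Reduction of bright GFP aggregates, detected by laser scanning cytometry after lysis, identified actives across the titration.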
CBFb RUNX1 block – blocks binding between human CBF-beta and RUNX1; Q01196+Q13951; AlphaScreen CBFb-His/RUNX1-biotin binding, biochemical; Potency, µM (highest dose often 59.8 µM), for inactives: at the highest dose activity, negative = inhibition, most hits filed as inhibitors; 230,000 tested, under 10 active; AID 1477; further: % of control where 0% means no effect
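Read-out: AlphaScreen. Format: His-CBF-beta with biotinylated RUNX1 (30 nM each) preincubated 20 min, compound 15 min, Ni-chelate plus streptavidin beads 90 min; room temperature throughout.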
The depositor's hits bear a star; i = inactive; ? = inconclusive; / = no result shown; [ ] = remark or other dose. Unless noted, the call rests on the fitted dose curve; in most records, active means well fitted curve in the direction sought with a large enough effect; inconclusive means small, poorly fitted or top-dose-only effect, or another doubt; inactive means no such curve, though single readings can be large; an effect the other way counts as inactive or inconclusive.

SMILES | HPGD inh | PNC assembly inh | HTT cytoprotect | ALDH1A1 block | HTT aggregate | CBFb RUNX1 block
Nc1ccc(O)cc1C(=O)OCC(=O)C12CC3CC(CC(C3)C1)C2 | ? | ? | -65% | ? | ? | -25%
COC(=O)C1=C(C)N(CCc2ccc(OC)c(OC)c2)C(=O)C1 | -16% | -22 | 0% | ? | 31% | -1%
CCOC(=O)c1c(NC(=O)C2=C(C)NC(=S)NC2c2ccc(C)cc2)sc(C)c1C (centres undefined) | ? | -22 | -3%[1.9 µM] | ? | 2% | -2%
CCCCc1nc2c(c3c1C[C@H](C)OC3)CN(C(=O)NCCCC(=O)OCC)CC2 | -5% | / | 1%[10 µM] | 9%[13.5 µM] | / | -4%[13.1 µM]
O=C(Nc1nc2ccc(S(=O)(=O)N3CCCC3)cc2s1)c1ccccn1 | / | / | -23% | ? | ? | -27%
CCN(CC)c1ccc(/C=N\N2CCN(Cc3ccc(C)cc3)CC2)cc1 | / | / | -31% | 0.79µM* | 11% | ?
N#Cc1cc([N+](=O)[O-])cnc1N(CCO)CCO | -14% | -25 | 14%[10 µM] | -1% | 13µM* | 2%
CCN(CC)/[N+]([O-])=N/Oc1cc(O/N=[N+](\[O-])N(C)C)c([N+](=O)[O-])cc1[N+](=O)[O-] | / | / | / | / | / | -6%
Cc1ccc(C)c(OCCCC(=O)Nc2ccccc2C(N)=O)c1 | / | / | -31% | 24µM* | 6% | 7%
COC(=O)c1ccc(NC(=O)CSCC(=O)OCC(=O)c2ccc(Br)cc2)cc1 | -30% | 0 | 12% | 22µM* | 15% | 8%
CCOc1ccc(NC(=O)NCc2ccco2)cc1 | / | / | -44% | 6% | -15% | 7%
CCOC(=O)OCC1OC(c2ccc(C(C)=O)cc2)C=CC1OC(=O)OCC (centres undefined) | / | / | 5%[10 µM] | -17%[13.5 µM] | / | -7%[13.1 µM]
COc1nc(C)ccc1-c1noc(-c2ccccn2)n1 | 22µM* | 6 | -133%[0.074 µM] | -6% | 1% | 3%
NC(=O)Nc1cccc2ccccc12 | -15% | -105* | -3%[10 µM] | -4% | -8% | 1%
O=c1c(O)c(-c2ccccc2)oc2ccccc12 | -29% | / | / | -13% | / | /
O=C(O)C[CH2][Ge](=[O])[O][Ge](=[O])[CH2]CC(=O)O | / | / | -44% | / | -1% | /
O=C1Nc2ccccc2C(=O)N2CCC[C@@H]12 | -3% | / | ? | 11% | / | 3%
O=c1c(O)c(-c2cccs2)oc2ccc(Cl)cc12 | -12% | ? | 23% | 8% | 14µM* | ?
O=[N+]([O-])c1ccc(/C=N/Nc2nc(N3CCCCCC3)nc(N3CCCCCC3)n2)o1 | -20% | -11 | -15%[10 µM] | 3% | 7.1µM* | 12%
COc1ccc(C(=O)N2CCN(c3nnnn3-c3ccccc3)CC2)cc1OC | -1% | 11 | -12%[0.074 µM] | 16µM* | 4% | -1%
Cc1ccc2[nH]c(=O)c(CN(Cc3ccc4c(c3)OCO4)Cc3nnnn3Cc3ccco3)cc2c1 | -6% | -9 | -29%[10 µM] | 25µM* | -15% | -12%
COCCN(C(=O)Cc1cccs1)c1nnc(-c2cccnc2)s1 | 1% | -100* | -19%[10 µM] | ? | -18% | 4%
N#C/C(=N\Nc1ccc(Cl)cc1)C(=O)c1ccsc1 | / | / | -33%[10 µM] | -3% | -28%[9.22 µM] | ?
CCOc1ccc2c(c1)C(=O)c1cc(OCC(=O)O)ccc1-2 | / | / | -24%[10 µM] | / | 0%[9.22 µM] | ?
O=C(O)c1ccccc1NS(=O)(=O)c1ccc(NNC(=S)Nc2ccc(OC(F)F)cc2)c([N+](=O)[O-])c1 | / | / | -41% | 3.5µM* | -6% | /
CC(C)(C)c1cc(C(=S)N2CCN(CCO)CC2)cc(C(C)(C)C)c1O | 25µM* | ? | -32% | 18µM* | 32% | 8%
O=C(c1ccc(Sc2cccc(Cl)c2)c([N+](=O)[O-])c1)N1CCN(c2ccccn2)CC1 | / | / | -1% | -7% | -25% | ?
CCn1ncc([C@@H]2C[C@H]3CN(Cc4cccc(Cl)c4)C(=O)[C@]34CCCN24)c1C | / | / | -7%[10 µM] | -2% | -11%[9.22 µM] | 4%
